Data taken from PubChem BioAssay AID624415 (National Center for Advancing Translational Sciences (NCATS), 2012).
The campaign covered roughly 390,000 compounds. About 60 (0.02%) were called active. Cut-off read from the data, not from the text of the source: active = activity change below about -50%; inconclusive = between about -30% and that limit; inactive = weaker than that. The entries come from a sample that favours actives as a whole.

biological target: Mucolipin-1 (Homo sapiens) (UniProt Q9GZU1); assay: qHTS for Inhibitors of the Human Mucolipin Transient Receptor Potential 1 (TRPML1); conditions: TRPML1-inducible cells, Ca2+ dye fluorescence, FDSS; active compounds read low; inhibition of EC80 agonist-evoked calcium signal;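 note: stimulus is agonist 54-4 at its EC80 concentration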
Excerpt: Mutations of human Mucolipin transient receptor potential 1 (TRPML1) cause type IV mucolipidosis (ML4), a devastating neurodegenerative disease in young children. […] Currently, there is no treatment for ML4. […] Under physiological conditions, TRPMLs regulate membrane trafficking by transducing information about PI(3,5)P2 levels into changes in juxtaorganellar Ca2+, thereby triggering membrane fusion/fission events in the late endocytic pathways (endolysosomal trafficking). In addition, TRPML1 mediates release of Fe2+ from late endosomes and lysosomes, which is essential for cellular iron metabolism. Thus, impaired ion (Ca2+ and Fe2+) homeostasis underlies lysosomal dysfunction and ML4 phenotypes. In ML4 cells, the problem is twofold. First, defective Ca2+-dependent membrane trafficking due to TRPML1-deficiency causes accumulation of lipids and other bio-materials in the lysosome. The second strike comes from the lysosomal iron overload (due to impairment of TRPML1's Fe2+ conductivity), which converts the accumulated materials into the nondegradable (resistant to lysosomal degradation) lipofuscin (also called aging pigment) in the lysosome. Lipofuscin accumulation dramatically compromises the functions of lysosomes.
Niemann-Pick type C (NPC) disease is another lysosome storage disease (LSD) with severe neurodegeneration during the childhood. Currently, there is no cure for NPC. […] Thus, TRPML1 is likely to be an essential regulator of lysosome ion homeostasis. We specifically hypothesize that stimulating TRPML1's Fe2+/Ca2+ channel activity in the lysosome using synthetic agonists can alleviate neurodegeneration associated with ML4 or NPC.
To this end, a high throughput screen was developed in a miniaturized format to screen against the Molecular Libraries Small Molecule Repository (MLSMR) to find small molecules that act either as inhibitors or agonist against the TRPML1 channel.
NIH Chemical Genomics Center [NCGC]
NIH Molecular Libraries Probe Centers Network [MLPCN]
Assay Submitter (PI): Haoxing Xu, University of Michigan Ann Arbor
TRPML1-DL cells are dissociated from flasks, counted and, brought up to a density of 500,000 cells per mL of media containing a 1X Tet inducer. Using a Multidrop Combi, 3 uL of this cell solution is dispensed to each well of a 1536 TC treated, black, clear bottom hi base plate for a final cell density of 1,500 cells per well. The assay plates are incubated overnight (approximately 16 hours) at 37 degrees C and 5% CO2. Using a Multidrop Combi, 2 uL of ABD Ca8 no wash dye plus quencher is added to each well. The assay plates incubate at room temperature in the dark for 45-90 minutes. The assay plate is read on the FDSS using the following protocol: 10 second baseline read, 23 nL of compounds and controls are added using 1536 pintool, agonist read for 110 seconds, 1 uL EC80 addition (4 uM final 54-4 diluted in media), antagonist read for 110 seconds.
% is set by controls: 0 for no effect and ±100 for the full control effect.

Chain of Mucolipin-1 (Homo sapiens) (Q9GZU1 whole entry, looked up, the tested form may be a part): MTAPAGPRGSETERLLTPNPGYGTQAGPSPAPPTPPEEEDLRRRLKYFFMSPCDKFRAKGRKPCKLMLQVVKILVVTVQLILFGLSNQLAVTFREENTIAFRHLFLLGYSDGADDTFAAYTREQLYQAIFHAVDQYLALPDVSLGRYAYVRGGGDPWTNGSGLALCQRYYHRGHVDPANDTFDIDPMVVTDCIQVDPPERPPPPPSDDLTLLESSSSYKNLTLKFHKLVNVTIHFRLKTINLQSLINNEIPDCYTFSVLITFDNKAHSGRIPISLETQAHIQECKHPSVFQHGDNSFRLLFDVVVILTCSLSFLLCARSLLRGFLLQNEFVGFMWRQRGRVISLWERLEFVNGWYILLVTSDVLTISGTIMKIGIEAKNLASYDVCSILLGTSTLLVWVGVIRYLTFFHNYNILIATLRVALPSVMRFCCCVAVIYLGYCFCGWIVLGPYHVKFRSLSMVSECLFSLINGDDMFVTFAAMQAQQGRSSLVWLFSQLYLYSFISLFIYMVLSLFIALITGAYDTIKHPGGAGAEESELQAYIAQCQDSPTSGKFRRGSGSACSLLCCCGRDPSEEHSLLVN

Activity change, negative = inhibition, inactive:
Cc1cc(NC(=O)c2ccc(-c3ccc(Cl)cc3)o2)cc(-c2nc3ncccc3o2)c1O -5.56%
CCc1nnc(SCc2nc(-c3cccc(C)c3)oc2C)c2cc3sc(C)cc3n12 -4.34%
Cc1ccccc1CN1CCC(CNC(=O)c2c(C)oc3ncnc(N4CCCCC4)c23)CC1 3.2%
COc1cc(OC)cc(-c2nc3nc(C)c(CCC(=O)Nc4ccccc4)c(C)n3n2)c1 -13.4%
CCN(CCCNC(=O)c1cc2c(=O)n(CC)c3ccccc3c2s1)Cc1ccccc1 14.6%
N#Cc1ccccc1Cn1cnc2nc3c(cc2c1=O)CCCC3 -15.7%
Cc1ccc(NC(=O)Cc2ccc(NC(=O)N3CCCCc4ccccc43)cc2)cc1 8.17%
COc1ccc(C2/C=C\CN(Cc3ccco3)C(C)C(=O)N2Cc2ccc(F)cc2)cc1 (stereo not drawn) 19.9%
CCc1ccc(-n2nc(C)c3c(C)cc(=O)n(CC(=O)Nc4ccc(F)cc4C)c32)cc1 1.68%
COc1ccccc1-c1nnc(C2CCN(C(=O)c3ccc(Cl)cc3)CC2)o1 -16.2%
Cc1ccc(SCC(CC(C)C)N2CCN(CCc3ccccc3)CCC2=O)cc1 (stereo not drawn) 35%
COc1ccc(-c2nc3sc(CCNS(=O)(=O)c4ccc(F)c(C)c4)c(C)n3n2)cc1 16.5%
CCNS(=O)(=O)c1cc(-c2nnc(Nc3cccc(C(F)(F)F)c3)c3ccccc23)ccc1C -9.21%
O=C(Nc1cccc2cccnc12)C(F)(F)F -10.4%
Cc1ccc(Cl)cc1-n1ncc2c(N3CCC(C(N)=O)CC3)ncnc21 0.447%
CN1CCN(C2(CNC(=O)COc3ccc(C(C)(C)C)cc3)CCCCC2)CC1 16.1%
COc1ccc(CNC(=O)c2ccc(NC(=O)N3CC4CCCN4c4ccccc43)cc2)cc1 (stereo not drawn) 12%
COc1ccc(CN2CCC(=O)c3ccccc3S2(=O)=O)cc1 -9.22%
CCOc1ccc(C(=O)c2cn(Cc3ccc(F)cc3)c3ccc(F)cc3c2=O)cc1 34.7%
CNC(=O)[C@]1(C(F)(F)F)C[C@H](CCc2ccccc2)CCCO1 7.15%
Cc1ccc2nc(CN3CCN(S(=O)(=O)c4ccc(C)c(C)c4)CC3)oc2c1 -6.53%
CCCCNC(=O)CSc1nc2cc3c(cc2c(=O)n1CCCCCC(=O)NCc1ccc2c(c1)OCO2)OCO3 22.7%
O=C(CN1CCN(Cc2ccc(Cl)cc2)C1=O)NCc1ccc(F)cc1 3.6%
COc1ccc2ncc3c(-c4ccc(C)c(C)c4)nn(CC(=O)NC4CCCC4)c3c2c1 6.38%
Cn1c(=O)c2sccc2n2c(CCC(=O)NCc3ccccc3Cl)nnc12 2.41%
CCN(CC)c1nn2c(=O)c(C(=O)NCCc3ccccc3)cnc2s1 26.2%
COc1cccc(CNC(=O)c2ccc3c(c2)N(Cc2ccc(C(F)(F)F)cc2)C(=O)c2ccccc2S3)c1OC 37.3%
CCc1nc2onc(C)c2c(=O)n1CC(=O)O -8.95%
Cc1ccc(Cl)cc1N(C)C(=O)Cn1nc(Cc2cccnc2)c2ccccc2c1=O -7.38%
COC(=O)c1ccc(NC(=O)c2cnn(-c3ccc(Cl)cc3)c2C2CCN(C(=O)OC(C)(C)C)CC2)cc1 -3.85%
C=COC(=O)N1CCN(/[N+]([O-])=N/Oc2ccc([N+](=O)[O-])cc2[N+](=O)[O-])CC1 5.96%
Cc1ccc(C)c(N2CCN(C(=O)C3CCC(CNS(=O)(=O)c4cccs4)CC3)CC2)c1 (stereo not drawn) 13.9%
COc1ccc(C2=NC3(CCCCC3)N(CC(=O)Nc3ccc(C(C)C)cc3)C2=O)cc1 8.59%
COc1cc(OC)c2c(c1C(CCN1CCCCC1)c1ccc(N(C)C)cc1)OC(=O)CC2c1ccc(N(C)C)cc1 (stereo not drawn) -9.58%
C=C1CCN(C(CC(C)C)C(=O)N2CCOCC2)S(=O)(=O)c2ccccc21 (stereo not drawn) -14.1%
COc1ccc(NC(=O)c2ccc3nc(CCc4ccccc4)oc3c2)c(OC)c1 3.32%
Cc1cc2c(cc1C)C(c1cccc(OC(C)C)c1)CC(=O)N2 (stereo not drawn) -6.57%
Cc1cc(OCC(=O)NCC2(N(C)C)CCCCC2)cc(C)c1Cl -7.81%
COc1ccc(CC(=O)N2CC(=O)Nc3ccc(Br)cc3C2c2ccc(F)cc2)cc1OC (stereo not drawn) 5.98%
Fc1ccccc1Oc1ncnc2c1oc1ccccc12 -7.01%
CCc1cc2c(-c3ccccc3)cc(=O)oc2c2c1OCN(Cc1ccc(C)cc1)C2 -21.9%
CCC(Sc1nnc(-c2ccc(OC)cc2)c(-c2ccc(OC)cc2)n1)C(=O)NC1CCCCC1 (stereo not drawn) -8.91%
O=C(Nc1ccc(Br)cc1)c1cc2nc(-c3ccccc3)cc(-c3ccccc3)n2n1 63.6%
C=C1CCN(C(CC(C)C)C(=O)NCc2cc(OC)c(OC)c(OC)c2)S(=O)(=O)c2ccccc21 (stereo not drawn) 6.7%
O=C(NCCS(=O)(=O)N1CCN(c2ccc(F)cc2)CC1)c1ccccc1Br -27.6%
CCN(CC)CCNC(=O)Cn1ncc2c3ccccc3n(Cc3ccccc3C)c2c1=O 1.87%
O=C(NCc1ccc(F)cc1)c1ccc2nc(N3CCCCC3)sc2c1 -15.1%
Cc1ccc2ncc(C(=O)Nc3ccc(OC(F)(F)F)cc3)c(=O)n2c1 4.29%
CC(=O)Nc1ccc2nc(SCCOc3cc(C)cc(C)c3)sc2c1 -12.9%
COc1cccc2cc(-c3nc(Cl)c4c5c(sc4n3)CC(C)CC5)c(=O)oc12 (stereo not drawn) -7.72%
COc1ccc(C2/C=C\CN(C(=O)c3ccc(C)cc3)C(Cc3ccccc3)C(=O)N2Cc2ccc(F)cc2)cc1 (stereo not drawn) -1.58%
Cc1ccc(OCC(=O)Nc2ccc(OCc3cc(=O)n4c(C)csc4n3)cc2)cc1C 21.1%
O=C(Nc1ccc2nc(SCC(=O)N3CCCc4ccccc43)sc2c1)c1ccc(F)cc1 -5.54%
